Data published in PubChem BioAssay (NCI).
The panel holds about 79,000 compounds, 15% with a hit somewhere; the sample as a whole holds those more often. Values without a mark were called inactive. Calls of active or inactive are those of the source. No stated cut-off is given here; in the data, active means growth inhibition above about 70%; inactive means the rest.

Columns and labels:
[1] = NCI Yeast Anticancer Drug Screen. Data for the rad50 strain (AID 155);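 further: 0% = growth of vehicle-only cultures of the same strain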; conditions: S. cerevisiae rad50 strain growth inhibition; at 50.0 µM; active compounds read high
In short: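 DNA repair mutant yeast, compound exposure, growth read-out; inhibition is taken relative to vehicle.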

[2] = NCI Yeast Anticancer Drug Screen. Data for the mec2-1 strain (AID 157); conditions: S. cerevisiae mec2-1 strain, at 50.0 µM, active compounds read high
In short: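 Growth inhibition is read against vehicle-treated controls after compound exposure of the mec2-1 yeast strain, which is defective in DNA damage repair or cell cycle control.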

[3] = NCI Yeast Anticancer Drug Screen. Data for the sgs1 mgt1 strain (AID 161);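 further: 0% = growth of cultures given vehicle only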; conditions: S. cerevisiae sgs1 mgt1 strain, at 50.0 µM, active compounds read high
In short: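 This yeast growth screen uses a strain with defined DNA-repair lesions; compound-treated growth is compared with vehicle-treated growth.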

[4] = NCI Yeast Anticancer Drug Screen. Data for the cln2 rad14 strain (AID 165);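 further: 0% = growth equal to vehicle treated cultures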; conditions: S. cerevisiae cln2 rad14 strain, at 50.0 µM, active compounds read high
In short: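 Growth inhibition, relative to vehicle-treated controls, is the read-out. The test organism is a yeast strain with defined genetic alterations, cln2 rad14.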

[5] = NCI Yeast Anticancer Drug Screen. Data for the bub3 strain (AID 167); conditions: S. cerevisiae bub3 mutant strain, at 50.0 µM, active compounds read high
In short: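 In this screen, a yeast mutant lacking normal mitotic checkpoint function is challenged with compound. Relative growth versus vehicle gives the inhibition value.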

[6] = NCI Yeast Anticancer Drug Screen. Data for the mlh1 rad18 strain (AID 175); conditions: S. cerevisiae mlh1 rad18 strain growth inhibition; at 50.0 µM; active compounds read high
In short: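 Cells of a genetically altered yeast strain, deficient in DNA damage repair, were treated with compound. Their growth was then compared with that of vehicle-treated cultures to give inhibition.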

NC(=O)c1ccc2c(c1)-c1nc-2nc2[n-]c(nc3nc(nc4[n-]c(n1)c1ccc(C(N)=O)cc41)-c1ccc(C(N)=O)cc1-3)c1ccc(C(N)=O)cc21.[Co+2]
growth inhibition [1]: -7.55%
growth inhibition [2]: 4.65%
growth inhibition [3]: 1.8%
growth inhibition [4]: 29.2%
growth inhibition [5]: 35%
growth inhibition [6]: 4.35%

CN1CCC/C1=C/C(=O)c1ccccc1[N+](=O)[O-]
growth inhibition [1]: 2.9%
growth inhibition [2]: -0.1%
growth inhibition [3]: -0.65%
growth inhibition [4]: -28.3%
growth inhibition [5]: 9.6%
growth inhibition [6]: -11.7%

CCOC(=O)C(=O)C1CCCC(C)C1=O (configuration not stated)
growth inhibition [1]: 16%
growth inhibition [2]: 11.8%
growth inhibition [3]: -16.6%
growth inhibition [4]: -43.1%
growth inhibition [5]: 10.8%
growth inhibition [6]: 1.05%

CC(C)C12Cc3c(ccc4ccccc34)OC1(C)Oc1ccc3ccccc3c1C2 (configuration not stated)
growth inhibition [1]: 18.6%
growth inhibition [2]: -17.4%
growth inhibition [3]: -13.5%
growth inhibition [4]: 20.1%
growth inhibition [5]: -6.8%
growth inhibition [6]: 7.05%

N=S(c1ccccc1)c1ccccc1[N+](=O)[O-] (configuration not stated)
growth inhibition [1]: 16.2%
growth inhibition [2]: -6.65%
growth inhibition [3]: 18.6%
growth inhibition [4]: 11.8%
growth inhibition [5]: 4.35%
growth inhibition [6]: -3.45%

COc1ccc(NC(=O)c2cc3cc(N=Nc4ccc(Br)cc4)ccc3oc2=O)cc1
growth inhibition [1]: -30.9%
growth inhibition [2]: 14.4%
growth inhibition [3]: -15.2%
growth inhibition [4]: 0.05%
growth inhibition [5]: -28.5%
growth inhibition [6]: -17.6%

CCCC1(C)OCC(C)(C)CO1
growth inhibition [1]: -1.05%
growth inhibition [2]: 2.45%
growth inhibition [3]: -13.3%
growth inhibition [4]: -28.8%
growth inhibition [5]: 3.85%
growth inhibition [6]: 1.9%

COc1ccc(NC(=O)CC/C(CC(=O)c2ccco2)=N/Nc2ccc([N+](=O)[O-])cc2[N+](=O)[O-])cc1
growth inhibition [1]: 21.4%
growth inhibition [2]: -6.8%
growth inhibition [3]: -0.05%
growth inhibition [4]: 3.1%
growth inhibition [5]: 22.1%
growth inhibition [6]: 2.95%

Cc1cc2c(C(C)C)c(O)c(O)c(C=Nc3ccccc3)c2c(O)c1-c1c(C)cc2c(C(C)C)c(O)c(O)c(C=Nc3ccccc3)c2c1O
growth inhibition [1]: 1.45%
growth inhibition [2]: 34%
growth inhibition [3]: 49.6%
growth inhibition [4]: -23%
growth inhibition [5]: -2.3%
growth inhibition [6]: 52.8%

NC(=O)COc1ncc(Cl)cc1Cl
growth inhibition [1]: 4.05%
growth inhibition [2]: -6.45%
growth inhibition [3]: 3.15%
growth inhibition [4]: -19.4%
growth inhibition [5]: 4.4%
growth inhibition [6]: 3.35%

Cc1cc(O)cc2oc(=O)ccc12
growth inhibition [1]: -34.4%
growth inhibition [2]: -23.4%
growth inhibition [3]: -9.9%
growth inhibition [4]: -11.7%
growth inhibition [5]: -11.7%
growth inhibition [6]: -15.2%

CCCc1cccc[n+]1CC(=O)c1ccccc1
growth inhibition [1]: 5.65%
growth inhibition [2]: 11.1%
growth inhibition [3]: 4.95%
growth inhibition [4]: -51.5%
growth inhibition [5]: 25.4%
growth inhibition [6]: -1.65%

CCCCCC(Nc1nncs1)Nc1nncs1
growth inhibition [1]: -4.2%
growth inhibition [2]: -20.5%
growth inhibition [3]: 14.9%
growth inhibition [4]: 6.1%
growth inhibition [5]: 8.4%
growth inhibition [6]: 12.6%

CN(C)S(=O)(=O)c1ccc(N)c([N+](=O)[O-])c1
growth inhibition [1]: -0.2%
growth inhibition [2]: 10.7%
growth inhibition [3]: -7.75%
growth inhibition [4]: -5.05%
growth inhibition [5]: 7.55%
growth inhibition [6]: 14.3%

C[N+]1(C)CC2C3C=C(I)C(C3)C2C1 (configuration not stated)
growth inhibition [1]: 26.8%
growth inhibition [2]: 17.4%
growth inhibition [3]: 15.2%
growth inhibition [4]: 48.4%
growth inhibition [5]: 11.9%
growth inhibition [6]: 26.1%

COC1OC(OC)c2cc([N+](=O)[O-])ccc21 (configuration not stated)
growth inhibition [1]: 9.9%
growth inhibition [2]: 17.3%
growth inhibition [3]: 18.1%
growth inhibition [4]: 23.2%
growth inhibition [5]: -11.1%
growth inhibition [6]: 50.2%

CC(=O)OC(C)C(=O)OCCOc1ccccc1 (configuration not stated)
growth inhibition [1]: 8.7%
growth inhibition [2]: -12%
growth inhibition [3]: 14.3%
growth inhibition [4]: -36.6%
growth inhibition [5]: -7.3%
growth inhibition [6]: -4%

C=CCN1C(=O)c2ccccc2S1(=O)=O
growth inhibition [1]: 8.2%
growth inhibition [2]: -2.35%
growth inhibition [3]: -5.95%
growth inhibition [4]: -27.8%
growth inhibition [5]: -3.15%
growth inhibition [6]: 3.55%

Clc1ccc2ccccc2n1
growth inhibition [1]: 15.1%
growth inhibition [2]: -1.65%
growth inhibition [3]: -6.4%
growth inhibition [4]: -23.1%
growth inhibition [5]: 9.8%
growth inhibition [6]: -8.15%

CCCCCCCCCCCCCCCCCC(=O)N1C(=O)c2ccccc2C1=O
growth inhibition [1]: 22.6%
growth inhibition [2]: 2.35%
growth inhibition [3]: 6.75%
growth inhibition [4]: -8.85%
growth inhibition [5]: -2.65%
growth inhibition [6]: 29.9%

C[N+](C)(CCO)CCN1c2ccccc2Sc2ccccc21
growth inhibition [1]: -3.1%
growth inhibition [2]: -17.5%
growth inhibition [3]: 10.2%
growth inhibition [4]: -23.6%
growth inhibition [5]: -14.6%
growth inhibition [6]: -3.7%

CNC(=O)c1ccccc1S(=O)Cc1ccc(Br)cc1 (configuration not stated)
growth inhibition [1]: -19.1%
growth inhibition [2]: -30.2%
growth inhibition [3]: -17.6%
growth inhibition [4]: 8.35%
growth inhibition [5]: 22.7%
growth inhibition [6]: -0.95%

COc1cc(C(=O)O)c(Cc2ccccc2)c(OC)c1O
growth inhibition [1]: 9.8%
growth inhibition [2]: 5.95%
growth inhibition [3]: 1.05%
growth inhibition [4]: 5.6%
growth inhibition [5]: 9.05%
growth inhibition [6]: -3.2%

CC(=O)CCCS(=O)(=O)c1ccccc1
growth inhibition [1]: -1.5%
growth inhibition [2]: 14.9%
growth inhibition [3]: 0.9%
growth inhibition [4]: -12.7%
growth inhibition [5]: -3.8%
growth inhibition [6]: 5.2%

Cn1cnc([N+](=O)[O-])c1Sc1ccncc1S(N)(=O)=O
growth inhibition [1]: -5.65%
growth inhibition [2]: -14.4%
growth inhibition [3]: 0.2%
growth inhibition [4]: 2.1%
growth inhibition [5]: 6.5%
growth inhibition [6]: -9.15%

CC(=O)c1ccc(N=Nc2ccc3nonc3c2N)cc1
growth inhibition [1]: -22.5%
growth inhibition [2]: -4.35%
growth inhibition [3]: -20.6%
growth inhibition [4]: -10.2%
growth inhibition [5]: 5.25%
growth inhibition [6]: -9.45%

CC(C)C(=O)Nc1nc(OCCc2ccc([N+](=O)[O-])cc2)c2ncn(C3CC(O)C(CO)O3)c2n1 (configuration not stated)
growth inhibition [1]: 3.5%
growth inhibition [2]: -0.2%
growth inhibition [3]: 5.8%
growth inhibition [4]: 8.5%
growth inhibition [5]: -0.75%
growth inhibition [6]: -11.8%

CC(=O)Oc1c(C(C)(C)C)cc([N+](=O)[O-])c(C)c1[N+](=O)[O-]
growth inhibition [1]: 97% (active)
growth inhibition [2]: 97.3% (active)
growth inhibition [3]: 94.9% (active)
growth inhibition [4]: 74.2% (active)
growth inhibition [5]: 94% (active)
growth inhibition [6]: 95.2% (active)

Cc1ccc2nc(NS(=O)(=O)c3cc(C)c(Cl)cc3S)[nH]c2c1
growth inhibition [1]: 9.35%
growth inhibition [2]: 4.35%
growth inhibition [3]: 9.1%
growth inhibition [4]: 8.25%
growth inhibition [5]: 16.4%
growth inhibition [6]: 39.9%

O=C(CN(Cc1ccccc1)Cc1ccccc1)C(O)C1OC(c2ccccc2)OCC1O (configuration not stated)
growth inhibition [1]: 1.45%
growth inhibition [2]: -5.55%
growth inhibition [3]: -2.3%
growth inhibition [4]: -4.5%
growth inhibition [5]: -1.65%
growth inhibition [6]: -4.1%

O=C(O)C#Cc1ccccc1
growth inhibition [1]: 25.7%
growth inhibition [2]: -27.9%
growth inhibition [3]: -1.8%
growth inhibition [4]: 2.6%
growth inhibition [5]: -23.2%
growth inhibition [6]: 0.3%

O=C(OCC(O)C(O)C(O)C(O)COC(=O)c1ccccc1)c1ccccc1 (configuration not stated) (tested in a mixture with another compound)
growth inhibition [1]: -0.9%
growth inhibition [2]: 3.6%
growth inhibition [3]: -0.75%
growth inhibition [4]: -29.6%
growth inhibition [5]: 0.85%
growth inhibition [6]: 12.2%

Cc1ccc(S(=O)(=O)OCC(c2ccccc2)C(F)(F)F)cc1 (configuration not stated)
growth inhibition [1]: -3.25%
growth inhibition [2]: -14.2%
growth inhibition [3]: 12.4%
growth inhibition [4]: -23.7%
growth inhibition [5]: 18.6%
growth inhibition [6]: -1%

Cc1ccc(OS(=O)(=O)NC(=O)NCc2ccco2)cc1
growth inhibition [1]: 18.8%
growth inhibition [2]: 4.9%
growth inhibition [3]: 7.7%
growth inhibition [4]: 8.9%
growth inhibition [5]: 3.95%
growth inhibition [6]: 4.35%

Cc1cc(C)n(-c2nc(C)c(CCO)c(=O)[nH]2)n1
growth inhibition [1]: -6.45%
growth inhibition [2]: -14.6%
growth inhibition [3]: -6.4%
growth inhibition [4]: 15.7%
growth inhibition [5]: -41.4%
growth inhibition [6]: -9.1%

O=C(Nc1cccc2ccccc12)Oc1ccc(Br)cc1Br
growth inhibition [1]: 84.1% (active)
growth inhibition [2]: 71.2% (active)
growth inhibition [3]: 93.3% (active)
growth inhibition [4]: 30.2%
growth inhibition [5]: 54.1%
growth inhibition [6]: 92.7% (active)

Cc1ccc(S(=O)(=O)N=Nc2c(O)[nH]c3c(Cl)cc(Cl)cc23)cc1
growth inhibition [1]: -11.8%
growth inhibition [2]: -18.8%
growth inhibition [3]: 4.65%
growth inhibition [4]: -1.2%
growth inhibition [5]: -22.4%
growth inhibition [6]: 23.2%
